Assay outcomes deposited in PubChem by National Center for Advancing Translational Sciences (NCATS).
Shown are actives, neighbours in structure and some others; about 12% of the full set was active somewhere.
Marburg entry inh – Marburg virus entry inhibition | Marburg virus pseudotyped entry inhibition, cell reporter | Potency, µM (titrated, usually from 37.8 µM), without a hit: at the top dose activity change, negative = inhibition, hits mostly inhibitors | actives 1.8% (n = 300,000) | AID 540276; calls by dose curve; tested in HEK293 cells; further: potency means the concentration at half of the fitted maximal effect; on the % scale 0 is the no-effect control and ±100 the full control effect
Shiga inhibitor – blocks Shiga toxin action in Vero cells. inhibition, % at 38.7 µM. actives 9.2% (n = 290,000). AID 2315. Vero cells, Shiga toxin protein synthesis inhibition reporter; in the data active means inhibition mostly above about 28%, no sharp cut-off; inactive means mostly below about 43%; further: 0% is about no effect
Cycloheximide cs – counter-screen hit for Shiga toxin inhibitors, cycloheximide | cell reporter, cycloheximide protein synthesis inhibition counterscreen | max response, % | actives 12% (n = 300,000) | AID 2314; in the data active means max response mostly above about 13%, no sharp cut-off; inactive means mostly below about 14%; further: read at 38.3 µM for the half of the compounds with a filed dose; 0% is about no effect
LASV entry inh – blocks Lassa virus binding to or entry into cells; Lassa virus pseudotype entry inhibition, cell reporter; Potency, µM (series often up to 37.9 µM), for the others: at the top dose activity change, negative = inhibition, most hits filed as inhibitors; actives 1.2% (n = 300,000); AID 540256; calls by dose curve; tested in HEK293 cells; further: potency means the concentration at half of the fitted maximal effect; on the % scale 0 is the no-effect control and ±100 the full control effect; nearly all actives have a fitted effect of over 50% in size
* hit, by the source's call; ? = inconclusive; . = no result given; [ ] = remark or other dose.

SMILES	Marburg entry inh	Shiga inhibitor	Cycloheximide cs	LASV entry inh
Cc1ccc(C(=O)N2CCN(c3ccc(NC(=S)NC(=O)c4cccs4)cc3)CC2)cc1	7.9µM*	13	-2	?
CCc1c(C(=O)Nc2ccc(C)c(C)c2)[nH]c(C)c1C(C)=O	?	84*	40*	-4%[46.1 µM]
O=C(COC(=O)c1cccs1)NCc1ccccc1	17%	38	25*	16%
COc1ccc(CC(=O)Oc2ccc(C)cc2Br)cc1OC	.	-3	1	.
Cc1ccc(CNC(=O)C2CCC(=O)N(CCc3ccc(Cl)cc3)C2)s1 (stereo not drawn)	-16%	-5	15	-17%
CCOc1ccccc1CSc1nc2ccccc2[nH]1	-2%	22	19*	-5%
CN1CCN(c2ccc(NC(=O)COc3ccccc3)cc2Cl)CC1	?	83*	44*	-3%[46.1 µM]
Cc1cccc(/C(N)=N/OC(=O)COc2ccc(Cl)cc2)c1	.	18	-3	.
CC(C)(C)c1ccc(CNc2ccc([N+](=O)[O-])cn2)cc1	?	81*	23*	?
O=C(NNC(=S)Nc1cccc(Cl)c1)c1ccccc1	?	42*	27*	-19%[46.1 µM]
O=C(CCc1ccccn1)N1CCCC(N2CCN(c3cccc(C(F)(F)F)c3)CC2)C1 (stereo not drawn)	3%[46.1 µM]	3	9	-19%[46.1 µM]
CCOc1ccccc1NC(=O)CCc1c(C)nn(-c2ccc(N3CCCCC3)nn2)c1C	.	7	11	?
O=C(Cc1ccc(F)cc1)NCCc1csc2nc(-c3ccccc3F)nn12	.	.	.	-11%[46.1 µM]
COc1ccccc1C(=O)Nc1ccc2nc(SCCOc3ccccc3C)sc2c1	10%[46.1 µM]	.	.	-19%[46.1 µM]
CCc1nnc(NS(=O)(=O)c2ccc(N/C=C/C(=O)c3ccc(OC)cc3)cc2)s1	?	86*	51*	-15%[46.1 µM]
CCc1cc(=O)oc2cc(OC(C)C(=O)NCC3CCC(C(=O)O)CC3)c(Cl)cc12 (stereo not drawn)	.	-11	-2	.
O=C(COC(=O)c1cc(-c2cccc(Br)c2)nc2ccccc12)NCC1CCCO1 (stereo not drawn)	?	14	1	-30%[46.1 µM]
Cc1cc(NC(=O)COC(=O)C(C)Oc2ccc(Cl)cc2Cl)no1 (stereo not drawn)	1%[46.1 µM]	2	-4	6%
N#C/C(=C\c1ccc(-c2ccccc2[N+](=O)[O-])o1)C(N)=O	0%[46.1 µM]	4	-1	10%[46.1 µM]
O=C(Nc1cccnc1)c1ccc(Br)s1	17%	105*	31*	26%
CC(=O)Nc1nc2c(ccc3ccccc32)s1	.	20	9.9*	.
O=C(c1cc(COc2ccccc2)on1)N1CCCC(OCc2cccnc2)C1 (stereo not drawn)	3%	7	8	-2%
CC(OC(=O)CNC(=O)c1cccs1)C(=O)Nc1ccc(S(N)(=O)=O)cc1 (stereo not drawn)	5%	.	.	18%
O=C1NCCN/C1=C\C(=O)c1ccc(F)cc1	.	69*	35*	.
CCOc1ccc(C(=O)/C=C/c2ccccc2C(F)(F)F)cc1	7%	22	21*	-6%
SMILES	Marburg entry inh	Shiga inhibitor	Cycloheximide cs	LASV entry inh
Cc1ccc(NC(=O)c2cc(=O)[nH]c3ccccc23)cc1C	?	-4	-2	-3%
NS(=O)(=O)c1ccc(CCNC(=O)/C=C/c2ccccc2[N+](=O)[O-])cc1	.	-5	-2	.
Cc1nn(Cc2ccccc2)c(C)c1/C=N/NC(=O)c1ccccc1O	.	99*	42*	.
S=C1NC[C@H](Cc2ccccc2)N1CCCCC1CCCCC1	.	42*	11*	.
N/C(Cc1cccc2ccccc12)=N\OC(=O)Cc1cccs1	2%	62*	49*	6%
O=c1c2ccccc2cnn1-c1ccc(Cl)cc1	?	93*	36*	?
FC(F)(F)c1ccc(NCc2ccccn2)nc1	.	97*	56*	.
Nc1nc(Cl)cc(Nc2ccccc2Cl)n1	.	18	12*	.
Cc1ccc(NC(=O)CNC(=O)c2cccc(Cl)c2)nc1	14%	.	.	23%
O=C(Cn1cc(S(=O)(=O)c2ccccc2)c(=O)c2cc3c(cc21)OCO3)Nc1ccc(Cl)cc1	-22%[46.1 µM]	.	.	-21%[46.1 µM]
COc1ccc(NC(=O)Cn2nnc(-c3ccccc3NS(=O)(=O)c3ccccc3)n2)cc1	8.9µM*	-3	-2	?
CCOC(=O)OC[C@H]1O[C@H](c2cc(C)cc(C)c2)C=C[C@H]1OC(=O)OCC	2%[14.2 µM]	.	.	.
COc1cccc(/C=C2/NC(=O)N(CC(=O)Nc3ccc(C)cc3)C2=O)c1OCc1cccc(C(=O)O)c1	12%[46.1 µM]	20	-4	7%[46.1 µM]
COc1ccc(C2C(C(=O)c3ccccc3)=C(C)Nc3nc4ccccc4n32)c(OC)c1 (stereo not drawn)	29%	43*	31*	21%
Fc1cccc(Cl)c1/C=N/Nc1ccccn1	3%	58	10	23%
c1cc(-c2cccs2)nc(-c2cccs2)c1	12%[46.1 µM]	53*	46*	?
CC(C)c1nc(C#N)c(NCCCn2ccnc2)o1	15%	-16	5	5%
CCCC(=O)NCc1nc2ccccc2n1C	?	-7	-4	0%
O=C(OCC(=O)C12CC3CC(CC(C3)C1)C2)c1cccnc1Cl	27%	29	20*	-1%
Cc1ccc(N(Cc2cc3ccc(C)cc3[nH]c2=O)S(=O)(=O)c2ccccc2)cc1	?	-7	0	-30%[46.1 µM]
COc1ccc(/C=N/OCc2ccc(Br)cc2)c(OC)c1	.	31*	30*	.
Cn1cc(CN2CCCC(C(=O)c3nccn3C)C2)c(-c2cccc(Cl)c2)n1 (stereo not drawn)	-24%[46.1 µM]	2	1	-21%[46.1 µM]
COc1ccc(-c2noc(C3CCCN(C(=O)c4cccc(F)c4)C3)n2)cc1 (stereo not drawn)	?	.	-2	?
Cc1cccc(NC(=O)NCC2CC2)c1	?	37	14*	-1%[46.1 µM]
CCCCNC(=O)c1ccc2c(=O)n(Cc3ccc(OC)cc3)c(=O)[nH]c2c1	?	.	.	10%[46.1 µM]
SMILES	Marburg entry inh	Shiga inhibitor	Cycloheximide cs	LASV entry inh
OCC1OC(n2cnc3c(NCc4ccco4)ncnc32)C(O)C1O (stereo not drawn)	?	.	.	4.5µM*
Cc1ccc(N=Nc2ccc(C)cc2NC(=O)Nc2ccccc2F)cc1	.	34	46*	.
O=C(N/N=C/c1cccc(OC(=O)N2CCOCC2)c1)c1cccs1	?	0	27*	-10%
O=C(NCc1ccccc1Cl)c1cnc2n(c1=O)CCS2	.	30	-2	.
CCn1c2ccccc2c2cc(/C=N/NC(=O)c3ccncc3)ccc21	?	-13	-2	5.6µM*
COc1ccc(OC)c(NC(=O)Cn2cc(C(=O)c3ccc(Cl)cc3)c(=O)c3cc(OC)ccc32)c1	-22%[46.1 µM]	.	.	-5%[46.1 µM]
O=C(NCCc1ccccc1)C1CCCN1S(=O)(=O)c1ccc(F)cc1 (stereo not drawn)	14%	.	.	-12%
CCCNC(=O)CCC(=O)Nc1ncc(-c2ccc(C)cc2)n1C	1%	33*	25*	-19%
COc1ccc2cc3cc(C(=O)NCC4COc5ccccc5O4)oc3nc2c1 (stereo not drawn)	?	36	40*	?
C=CCn1c(-c2cccs2)nc2nc3ccccc3nc21	8%	45*	30*	2%
O=C(CSc1nc2ncccc2[nH]1)c1ccc2c(c1)OCO2	.	43*	39*	.
O=C(COc1ccccc1)Nc1ccc(Cl)cn1	1%[46.1 µM]	62*	62*	-5%
COc1ccc(C(=O)Nc2ccc(Nc3ccccc3)cc2)cc1[N+](=O)[O-]	.	-5	-4	.
COc1ccc(-c2noc(C3CCCN(C(=O)CCc4ccccc4)C3)n2)cc1 (stereo not drawn)	0%	23	14*	-21%
Cc1nnc(NC(=O)c2ccccc2Br)s1	14%	92	24*	27%
CN(C(=O)COc1nc2ccccc2s1)c1ccccc1	.	23*	11	.
CC(=O)N1CCCN(C(=O)c2cc(COc3c(F)cccc3F)on2)CC1	-2%	12	4	15%
Cc1ccc(N=Nc2c(O)[nH]c3ccc(F)cc23)cc1	?	67*	50*	-7%
N/C(=N\OC(=O)c1ccccc1Cl)c1ccncc1	?	71*	17*	-24%
